GALR2 agonist – GALR2 (human) receptor agonism. activation, % (concentration not given with the values). GALR2-expressing cells, agonist activation read-out. AID 803. 140,000 compounds, 0.48% hits. O43603; in the data active means activation above about 5%, passing the limit was not always enough
Target sequence (O43603 whole entry, looked up): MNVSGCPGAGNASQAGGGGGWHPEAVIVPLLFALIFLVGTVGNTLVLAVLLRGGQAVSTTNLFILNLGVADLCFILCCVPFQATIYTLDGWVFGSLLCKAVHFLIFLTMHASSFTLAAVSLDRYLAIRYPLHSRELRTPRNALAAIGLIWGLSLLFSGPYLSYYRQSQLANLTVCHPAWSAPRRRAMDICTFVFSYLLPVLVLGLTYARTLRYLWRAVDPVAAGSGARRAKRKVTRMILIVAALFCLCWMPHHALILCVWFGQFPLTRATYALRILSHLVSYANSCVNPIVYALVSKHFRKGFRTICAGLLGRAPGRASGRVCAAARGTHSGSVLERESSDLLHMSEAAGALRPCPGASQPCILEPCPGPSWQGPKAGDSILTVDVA
S1P2 agonist – agonists of human S1P2 receptor. O95136. S1P2-expressing cell line, agonist reporter read-out. activation, % at 4.5 µM. 97,000 compounds, 0.46% hits. AID 729; in the data active means activation above about 16%
PostGolgi yeast – growth inhibition of a yeast mutant, post-Golgi transport screen. inhibition, % at 10 µM. 98,000 compounds, 0.9% hits. AID 739. post-Golgi transport phenotypic cell assay;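 further: yeast cells grown in 1536-well plates; yeast grown about 18 h at 30C before absorbance read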
PostGolgi ctrl – growth of the yeast control strain, post-Golgi counter-screen; efflux-deficient yeast background strain, growth absorbance A615, 16 h; inhibition, % at 10 µM; AID 738; 98,000 compounds, 5% hits
S1P2 blocker – blocks the human S1P2 receptor; cell-based S1P2 antagonist assay, inhibition at 5 uM; O95136; AID 736; 97,000 compounds, 0.21% hits; inhibition, % at 5 µM; in the data active means inhibition above about 45%;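 further: CRE beta-lactamase reporter cells expressing human S1P2 stimulated with S1P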
GALR2 blocker – antagonists of human galanin receptor 2 (GALR2) | O43603 | GALR2-expressing cells, antagonist mode | inhibition, % at 4 µM | 140,000 compounds, 0.39% hits; in the data active means inhibition above about 27%;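 further: cells stimulated with galanin 1-16 at roughly its EC80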
Hits are given with their value; 0 = inactive; - = not tested or not shown. The sample as a whole holds a higher share of hits than the screen did. Unless noted, no stated cut-off is given here; in the data, active means inhibition above about 30%; inactive means the rest.

SMILES	GALR2 agonist	S1P2 agonist	PostGolgi yeast	PostGolgi ctrl	S1P2 blocker	GALR2 blocker
Cc1ccc(CN2C(=O)CCSc3ccc(Cl)cc32)cc1	0	0	0	45.8	0	0
O=S(=O)(Nc1nc2ccccc2nc1Nc1ccc(N2CCOCC2)cc1)c1cc(Cl)ccc1Cl	0	-	-	-	-	0
COc1cc(C2C(C#N)=C(N)Oc3c2ccc2ccccc32)ccc1OCC(=O)Nc1ccccc1C (configuration not stated)	0	0	0	0	0	0
Cc1ccc(Cn2ccc(NC(=O)c3cc4nc5c(c(C(F)(F)F)n4n3)CCc3ccccc3-5)n2)cc1	0	0	0	0	0	0
O=C(NC12CC3CC(CC(C3)C1)C2)N1CCN(c2nc(-c3ccccc3)cs2)CC1	0	0	0	42.3	0	0
COc1ccc(-c2nn(C)c(=O)c3ccccc23)cc1CNS(C)(=O)=O	0	0	0	41.6	0	0
N#C/C(=C/c1cccs1)c1nc2ccccc2[nH]1	0	-	-	-	-	0
Cc1ccc(C)c(NC(=S)N(CCc2nc3cc(C)c(C)cc3[nH]2)Cc2cccnc2)c1	0	0	0	0	0	0
O=c1c2c3c(sc2nc2n1CCCCC2)CCCCC3	0	0	0	0	0	0
Cn1c[n+](C)cc1-c1ccc(/C(N)=N/O)cc1	0	-	-	-	-	0
O=c1ccn(-c2cccc(C(F)(F)F)c2)nc1-c1ccn(-c2ccccc2F)n1	0	19	0	0	0	0
O=C(Nc1ccc(S(=O)(=O)N2CCc3ccccc32)cc1)c1ccco1	0	0	0	44.4	0	0
Cc1cc(Cl)c(S(=O)(=O)Nc2cccc(O)c2)cc1OCC(N)=O	0	-	-	-	-	0
CC(=O)c1ccc(Nc2c3c(c(C#N)c4nc5ccccc5n24)CCC3)cc1	0	-	-	-	-	0
CN(C)c1ccc(/C=C/C(O)=C2/C(=O)N(C)C3(C)CC2c2ccccc2O3)cc1 (configuration not stated)	0	0	0	0	69	0
COc1cccc(/C=N/NC(=O)C(=O)Nc2ccccc2OC(F)(F)C(F)F)c1O	0	-	-	-	-	0
COc1ccc(C(=O)Cn2c(C(=O)/C=C/c3ccccc3)nc3ccccc32)cc1	0	0	0	0	0	0
O=C(COc1ccc(F)cc1Br)NCc1ccccn1	0	0	0	0	0	0
Cc1csc(-c2cnn(-c3ccccc3)c2NC(=O)c2cccc(C(F)(F)F)c2)n1	0	0	0	34	0	0
CN(Cc1ccccc1)C(=O)CSc1nc2ccccc2c(=O)n1Cc1ccco1	0	0	0	55.9	0	0
CC1CCCN(c2nc3c(c(=O)[nH]c(=O)n3C)n2CCCc2ccccc2)C1 (configuration not stated)	0	-	0	35	-	0
COC(=O)C(=Cc1ccc(OCc2ccc([N+](=O)[O-])cc2)c(OC)c1)C(=O)OC	0	0	0	0	0	0
CCOC(=O)c1c(C)n(C)c2ccc(OCCN(C)C)cc12	0	0	0	0	0	0
Cc1cc(C)nc(NS(=O)(=O)c2ccc(N/C=C/C(=O)c3ccc(Cl)c(Cl)c3)cc2)n1	0	-	-	-	-	0
Cc1ccc2nc(N/N=C\c3ccc([N+](=O)[O-])o3)nc(-c3ccccc3)c2c1	0	0	108	99	0	0
SMILES	GALR2 agonist	S1P2 agonist	PostGolgi yeast	PostGolgi ctrl	S1P2 blocker	GALR2 blocker
CCn1c(N2CCC(Cc3ccccc3)CC2)nc2c1c(=O)[nH]c(=O)n2C	0	0	0	37	0	0
COc1ccc(Nc2nnc(SCC(=O)/C=C3/N(C)c4ccccc4C3(C)C)s2)cc1	0	-	-	-	-	0
Cc1ccc(NC(=O)CSCC(=O)N2c3ccccc3CCc3ccccc32)cc1	0	0	0	0	0	0
CN(C)c1ncc(S(=O)(=O)c2ccc(Cl)cc2)c(-c2ccc(Cl)cc2Cl)n1	0	0	0	49.3	0	0
CCN(CC)c1ccc2cc(NC(=O)CCC(=O)O)c(=O)oc2c1	0	-	0	0	-	50.1
COc1ccc(Cn2nnnc2C(c2cc3cccc(C)c3[nH]c2=O)N2CCOCC2)cc1 (configuration not stated)	0	0	0	34.1	0	0
O=C1C2ON(c3ccccc3)C(c3cccnc3)C2C(=O)N1c1ccccc1 (configuration not stated)	0	-	0	0	-	0
COc1cccc(OCCOc2c(OC)cccc2OC)c1	0	0	0	0	0	0
Cn1c(=O)[nH]c(=O)c2c1nc(N1CCCC1)n2CCCSc1nc2ccccc2o1	0	-	0	46	-	0
N/C(Cc1ccc([N+](=O)[O-])cc1)=N\OC(=O)c1ccc2ccccc2c1	0	0	0	71.5	0	0
Cc1cccc(N/C(=N\S(=O)(=O)c2ccccc2)C(F)(F)F)c1	0	0	0	0	0	0
COc1ccccc1C(=O)N1CCCN(C(=O)c2ccccc2OC)CC1	0	37	0	0	0	0
O=C(C1CC1)N1CCc2cc(S(=O)(=O)NCCC3=CCCCC3)ccc21	0	0	0	35.6	0	0
O=c1c2c3c(sc2nc2n1CCCCC2)CCCC3	0	-	0	31	-	0
CN(c1ccccc1C(=O)Nc1cccc(Cl)c1Cl)S(C)(=O)=O	0	0	0	0	0	0
Cc1cc(C)c(S(=O)(=O)n2c([N+](=O)[O-])cnc2C)c(C)c1	0	-	-	-	-	0
COc1ccccc1C(=O)Nc1ccc(S(=O)(=O)N2CCc3ccccc32)cc1	0	0	0	34.1	0	0
O=C(c1cccc(S(=O)(=O)N2CCCCC2)c1)N1CCCCC1	0	0	0	37.8	0	0
O=c1c2cc3c(cc2[nH]c(=S)n1CCN1CCOCC1)OCO3	0	0	0	35.8	0	0
CN(C)CC(C(=O)c1ccccc1)c1ccccc1 (configuration not stated)	0	-	0	31	-	42
CCOC(=O)CCS(=O)(=O)c1nc(-c2ccccc2)cc(C(F)(F)F)n1	0	0	0	73.5	0	0
COc1ccc(C(=O)Nc2ccc(NC(=O)c3cnccn3)cn2)cc1	0	0	0	0	0	0
COc1ccccc1Nc1ccc(S(=O)(=O)N2CCCCC2)cc1[N+](=O)[O-]	0	-	-	-	-	0
O=c1c(-c2ccc(O)cc2)coc2cc(OC3OC(CO)C(O)C(O)C3O)ccc12 (configuration not stated)	0	-	-	-	-	0
CCOC(=O)Cc1csc(NC(=O)c2cccs2)n1	0	-	0	0	-	0
SMILES	GALR2 agonist	S1P2 agonist	PostGolgi yeast	PostGolgi ctrl	S1P2 blocker	GALR2 blocker
Cc1cc(/C=C(/C#N)c2nc3ccccc3[nH]2)c(C)n1-c1cccc([N+](=O)[O-])c1	0	30	34	0	0	0
COc1ccc(S(=O)(=O)N(C)C)cc1NS(=O)(=O)c1ccc(F)c(F)c1F	0	-	-	-	-	0
CC12CC3CC(C)(C1)CC(C(=O)NC1=NCCS1)(C3)C2	0	0	0	38	0	0
O=C(Nc1ccccc1)C1=C(O)CC(c2ccco2)CC1=Nc1ccccc1 (configuration not stated)	0	0	69	31	0	0
CCCn1c(=N)c(C#N)cc2c(=O)n3ccccc3nc21	0	-	-	-	-	0
CC(=O)Nc1ccc(Cl)cc1C1COC(=O)C1=N (configuration not stated)	0	-	-	-	-	0
Clc1ccc(-c2n[nH]c3c2CCC3)c(Cl)c1	0	0	107	47	0	0
Cc1ccc(-n2ncc3c(NCc4ccc5c(c4)OCO5)ncnc32)c(C)c1	0	0	0	38	0	0
CCOc1ccc(N=C2NC(=O)S/C2=C\c2ccc(N(C)C)cc2)cc1	0	0	0	34.3	0	0
